# KB-V1 MDR tox – qHTS assay for MDR1-selective chemotherapeutics: Primary screen using the drug-selected MDR subline cells KB-V1 | AID 1347076, 2019 | 3.4% of 400,000 active | KB-V1 MDR cells viability, CellTiter-Glo, 72 h | Potency, µM (doses to about 46.1 µM), actives largely listed as cytotoxic; further: potency means the concentration at half of the fitted maximal effect; on the % scale 0 is the no-effect control and ±100 the full control effect; nearly all actives have a fitted effect of over 60% in size
#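 Following 72 h at 37 degrees C with compound, KB-V1 cell viability was read by CellTiter-Glo luminescence, medium being phenol-red-free DMEM plus 10% FBS; concentration-response parameters came from normalized, curve-fitted qHTS data.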
# ASM inhibitor – Inhibitors of Secretory Acid Sphingomyelinase (S-ASM): qHTS | Sphingomyelin phosphodiesterase (Homo sapiens), P17405 | 0.006% of 340,000 active | AID 504937, 2011 | placental ASM, HMU-PC fluorogenic substrate, 60 min | Potency, µM (highest dose often 57.5 µM), without a hit: top-dose activity change, negative = inhibition, hits mostly inhibitors; further: potency means the concentration at half of the fitted maximal effect
# Target sequence (P17405 47-631 limits assumed): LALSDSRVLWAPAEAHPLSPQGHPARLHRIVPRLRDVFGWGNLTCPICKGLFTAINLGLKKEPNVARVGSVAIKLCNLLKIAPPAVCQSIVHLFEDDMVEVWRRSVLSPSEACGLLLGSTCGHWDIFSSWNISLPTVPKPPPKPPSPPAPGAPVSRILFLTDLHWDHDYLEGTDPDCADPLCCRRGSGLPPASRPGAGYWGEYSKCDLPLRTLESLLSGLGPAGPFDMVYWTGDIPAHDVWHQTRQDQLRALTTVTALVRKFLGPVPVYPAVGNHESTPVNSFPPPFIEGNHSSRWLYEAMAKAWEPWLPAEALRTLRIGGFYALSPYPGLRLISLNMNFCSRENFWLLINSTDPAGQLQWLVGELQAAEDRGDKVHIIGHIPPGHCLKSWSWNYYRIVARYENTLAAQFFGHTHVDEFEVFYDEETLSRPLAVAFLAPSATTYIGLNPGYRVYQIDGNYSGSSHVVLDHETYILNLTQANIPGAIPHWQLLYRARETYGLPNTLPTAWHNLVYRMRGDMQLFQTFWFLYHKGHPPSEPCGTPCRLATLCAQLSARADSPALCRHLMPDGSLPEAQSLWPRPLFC
#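 Steps: dispense placental human ASM, pin compound, wait 10 min at room temperature, add HMU-PC0 substrate at 9 uM final, incubate 60 min at 37 °C, add stop solution raising pH to 10, read fluorescence.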
# SW480 rereplic – A quantitative high throughput screen for small molecules that induce DNA re-replication in SW480 colon adenocarcinoma cells; SW480 DNA re-replication, Hoechst DNA content imaging, 48 h; Potency, µM (top dose mostly 46.1 µM), for the others: at the highest dose re-replication activation, most hits filed as activators; 1.8% of 340,000 active; AID 624297, 2012; further: potency means the concentration at half of the fitted maximal effect; % of control where 0% means no effect; nearly all actives have a fitted effect of over 55% in size
#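 250 cells/well; 23 nL cpd via pin tool; 48 hr, 37 C, 5% CO2; Hoechst 40 min; imager read of total nuclear intensity, ex 405/em 500-530 nm.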
# Giardia kill – Small Molecules that selectively kill Giardia lamblia: qHTS | Giardia lamblia trophozoite viability | activity change, % at 7.66 µM, hits read low | 0.15% of 340,000 active | AID 540267, 2011; in the data active means activity change below about -80%; inconclusive means between about -30% and that limit;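 further: parasites exposed to compound for two days anaerobically before the ATP read; on the % scale 0 is the no-effect control and ±100 the full control effect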
#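 Viability, read as ATP luminescence: trophozoites at 100 cells/well, compound added, 48 hrs anaerobic at 37 deg C, then 15-30 min room-temperature development before reading.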
# KB-3-1 cytotox – qHTS assay for MDR1-selective chemotherapeutics: Primary screen using the parental adenocarcinoma cell KB-3-1; Potency, µM (series often up to 46.1 µM), actives largely listed as cytotoxic; KB-3-1 viability, CellTiter-Glo ATP luminescence, 72 h; AID 1347075, 2019; 1.4% of 400,000 active; further: potency means the concentration at half of the fitted maximal effect; on the % scale 0 is the no-effect control and ±100 the full control effect; nearly all actives have a fitted effect of over 60% in size
#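 Using CellTiter-Glo luminescence, growth of non-resistant KB-3-1 adenocarcinoma cells is assessed 72 h after pin-tool compound addition at 37 °C. Normalized responses across the concentration series yield fitted curves.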
# MCF10A rerep – A quantitative high throughput screen for small molecules that induce DNA re-replication in MCF 10a normal breast cells. MCF 10A DNA re-replication, Hoechst nuclear intensity, 48 h. Potency, µM (titrated, usually from 46.1 µM), without a hit: at the top dose activity, positive = re-replication, usual class: activators. 2.9% of 350,000 active. AID 624296, 2012; further: potency means the concentration at half of the fitted maximal effect; % of control where 0% means no effect; nearly all actives have a fitted effect of over 50% in size
# * marks the source's active call; other numbers are inactive results; i = inactive; ? = inconclusive; . = no result shown; [ ] = remark or other dose. Rows were chosen to be rich in hits. Some 6.9% of all compounds tested hit in one or more screens of this group. Unless noted, the call rests on the fitted dose curve; in most records, active means well fitted curve in the direction sought with a large enough effect; inconclusive means small, poorly fitted or top-dose-only effect, or another doubt; inactive means no such curve, though single readings can be large; an effect the other way counts as inactive or inconclusive.
SMILES,KB-V1 MDR tox,ASM inhibitor,SW480 rereplic,Giardia kill,KB-3-1 cytotox,MCF10A rerep
O=C1Nc2ccccc2/C1=C/C(=O)c1cccs1,i,?,?,-12.9,i,20.6µM*
COc1cnc(-c2ccccn2)nc1NC(C)C,7.31µM*,5.1%,6.51µM*,8.5,?,23.1µM*
COc1cccc(NC(=O)CSc2cc(C)[nH]c(=O)n2)c1,i,.,.,.,i,.
CSC(=S)NN=C(C)c1cccc(C)n1,?,-4.2%,0.366µM*,-1.4,?,?
CCN1CCCC1CNC(=O)c1cc2c(-c3ccc(Cl)cc3)nn(C)c2s1 (centres undefined),?,-15.6%,20.6µM*,37.0,?,?
COC(=O)c1cc(OC)c(OC)cc1NC(=O)Cn1nnc(-c2ccccc2Cl)n1,?,-10.1%,14.6µM*,3.8,i,17.4%
Cc1ccc(C(=O)NCc2ccc3c(c2)OCO3)cc1C,i,-2.4%,3.6%,-3.2,i,-0.9%
Cc1[nH]n(-c2ccc(Cl)cc2)c(=O)c1C(=O)c1ccccc1,13µM*,0.6%,-19.9%,1.3,13µM*,4.61µM*
CCCCCCCNC(=O)c1ccc(N2CCC3(CC2)OCCO3)c([N+](=O)[O-])c1,9.2µM*,-17.8%,-61.1%,-14.3,i,25.4%
Cc1ccc(OC(C)C(=O)N2CCN(CCc3ccccn3)CC2)cc1C (centres undefined),i,.,.,.,?,.
CCOC(=O)CSc1nnc(CNC(=O)c2cccc(C)c2)n1C,i,-1.3%,-9.5%,-22.7,i,?
CCCC(=O)OC1=CN(Cc2ccccc2)S(=O)(=O)c2ccccc21,i,.,.,.,i,.
CCOC(=O)N1CCC(n2c(SCC(=O)N3CCC(C)CC3)nc3ccccc3c2=O)CC1,20.6µM*,0.7%,11.8%,-19.7,?,?
COc1cc(NCCCCC(C)N)c2nccc(C)c2c1 (centres undefined),?,.,.,.,5.17µM*,.
COc1ccc(OC)c(NC(=O)CN2c3cccc4cccc(c34)S2(=O)=O)c1,5.17µM*,7.5%,-0.3%,-19.0,i,6.7%
CC(C)c1ccc(C(=O)Nc2cc(-c3ccccc3F)nn2-c2ccccc2)cc1,i,.,.,.,i,.
O=C1CC(c2ccccc2)CC(O)=C1C=NC1CCCCCC1 (centres undefined),i,-2.1%,-4.3%,-0.4,i,-6.6%
CCOC(=O)c1cnc(-n2nc(C)cc2C)nc1Nc1ccc(N(C)C)cc1,i,-2.2%,-4.2%,-1.0,?,0.8%
Cc1ccc(C(C)(C)C)cc1S(=O)(=O)N1CC(=O)Nc2ccccc21,?,-1.9%,25.9%,-9.7,i,15.8%
CC(C)N1CCN(c2ccc(OC[C@@H]3CO[C@@](Cn4cncn4)(c4ccc(Cl)cc4Cl)O3)cc2)CC1,.,.,-9.3%[20.6 µM],.,.,?
Cc1cc(C(=O)COC(=O)c2ccc(N)c([N+](=O)[O-])c2)c(C)n1-c1ccc2c(c1)OCO2,?,-6.5%,-0.1%,3.7,?,2.0%
Cc1cccc(-c2c3c(=O)n(C)c(=O)n(C)c3cn2C(C)(C)C)c1,i,2.6%,0.3%,16.4,i,-3.9%
Cn1c(-c2ccc(F)cc2)cnc1NCc1ccccc1,20.6µM*,0.9%,?,-2.6,?,?
CC(=O)N1c2ccccc2Oc2cc3ccccc3cc21,i,47.8%,12.7%,0.2,i,-1.2%
